Measurements from the supplement of paper PMC6897291.

How the values were obtained:
U-2932 [1] = experiment: growth inhibition by drug alone (1 - RLU/untreated control) (fraction); higher = stronger inhibition; conditions: 177Lu-lilotomab satetraxetan 0 ug/ml
Procedure, shortened: (§1)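 A radiolabelled anti-CD37 antibody conjugate (~600 MBq/mg) was applied for 18 h at 0.5 µg/ml to RIVA and 1 µg/ml to U-2932 cells, with untreated cells run alongside. All cells were washed and seeded at 3,000 cells/well onto library-printed plates at 10/100 nM (RIVA) or 10/1,000 nM (U-2932). Growth inhibition was based on RealTime-Glo luminescence compared with untreated no-drug wells. Daily reads began on day 3 after 1 h at 37°C, with each value being 1 − RLU/mean of the 48 such wells on that plate.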

RIVA [2] = experiment: as above; conditions: 177Lu-lilotomab satetraxetan 0 ug/ml
Procedure, shortened: as §1

U-2932 [3] = experiment: growth inhibition by drug plus 177Lu-lilotomab satetraxetan (1 - RLU/untreated control) (fraction); higher = stronger inhibition; conditions: 177Lu-lilotomab satetraxetan 1 ug/ml
Procedure, shortened: as §1

RIVA [4] = experiment: as above; conditions: 177Lu-lilotomab satetraxetan 0.5 ug/ml
Procedure, shortened: as §1

| Structure (SMILES) | growth inhibition by drug alone (U-2932 [1]; 10 nM, time (day): 3) | growth inhibition by drug alone (U-2932 [1]; 10 nM, time (day): 4) | growth inhibition by drug alone (U-2932 [1]; 10 nM, time (day): 5) | growth inhibition by drug alone (U-2932 [1]; 10 nM, time (day): 6) | growth inhibition by drug alone (U-2932 [1]; 1000 nM, time (day): 3) | growth inhibition by drug alone (U-2932 [1]; 1000 nM, time (day): 4) | growth inhibition by drug alone (U-2932 [1]; 1000 nM, time (day): 5) | growth inhibition by drug alone (U-2932 [1]; 1000 nM, time (day): 6) | growth inhibition by drug alone (RIVA [2]; 10 nM, time (day): 3) | growth inhibition by drug alone (RIVA [2]; 10 nM, time (day): 4) | growth inhibition by drug alone (RIVA [2]; 10 nM, time (day): 5) | growth inhibition by drug alone (RIVA [2]; 10 nM, time (day): 6) | growth inhibition by drug alone (RIVA [2]; 100 nM, time (day): 3) | growth inhibition by drug alone (RIVA [2]; 100 nM, time (day): 4) | growth inhibition by drug alone (RIVA [2]; 100 nM, time (day): 5) | growth inhibition by drug alone (RIVA [2]; 100 nM, time (day): 6) | growth inhibition by drug plus 177Lu-lilotomab satetraxetan (U-2932 [3]; 10 nM, time (day): 3) | growth inhibition by drug plus 177Lu-lilotomab satetraxetan (U-2932 [3]; 10 nM, time (day): 4) | growth inhibition by drug plus 177Lu-lilotomab satetraxetan (U-2932 [3]; 10 nM, time (day): 5) | growth inhibition by drug plus 177Lu-lilotomab satetraxetan (U-2932 [3]; 10 nM, time (day): 6) | growth inhibition by drug plus 177Lu-lilotomab satetraxetan (U-2932 [3]; 1000 nM, time (day): 3) | growth inhibition by drug plus 177Lu-lilotomab satetraxetan (U-2932 [3]; 1000 nM, time (day): 4) | growth inhibition by drug plus 177Lu-lilotomab satetraxetan (U-2932 [3]; 1000 nM, time (day): 5) | growth inhibition by drug plus 177Lu-lilotomab satetraxetan (U-2932 [3]; 1000 nM, time (day): 6) | growth inhibition by drug plus 177Lu-lilotomab satetraxetan (RIVA [4]; 10 nM, time (day): 3) | growth inhibition by drug plus 177Lu-lilotomab satetraxetan (RIVA [4]; 10 nM, time (day): 4) | growth inhibition by drug plus 177Lu-lilotomab satetraxetan (RIVA [4]; 10 nM, time (day): 5) | growth inhibition by drug plus 177Lu-lilotomab satetraxetan (RIVA [4]; 10 nM, time (day): 6) | growth inhibition by drug plus 177Lu-lilotomab satetraxetan (RIVA [4]; 100 nM, time (day): 3) | growth inhibition by drug plus 177Lu-lilotomab satetraxetan (RIVA [4]; 100 nM, time (day): 4) | growth inhibition by drug plus 177Lu-lilotomab satetraxetan (RIVA [4]; 100 nM, time (day): 5) | growth inhibition by drug plus 177Lu-lilotomab satetraxetan (RIVA [4]; 100 nM, time (day): 6) |
| --- | --- | --- | --- | --- | --- | --- | --- | --- | --- | --- | --- | --- | --- | --- | --- | --- | --- | --- | --- | --- | --- | --- | --- | --- | --- | --- | --- | --- | --- | --- | --- | --- |
| C[C@@H]1CN(CC(=O)Nc2ccc3c(c2)Cc2cccc(-c4cc(=O)cc(N5CCOCC5)o4)c2S3)C[C@H](C)O1 | 0.00343 | -0.0228 | -0.128 | -0.257 | -0.073 | -0.0366 | -0.0776 | -0.17 | -0.0136 | -0.0829 | -0.153 | -0.417 | -0.282 | -0.285 | -0.284 | -0.465 | -0.0592 | -0.0257 | -0.0361 | -0.0183 | -0.0688 | 0.0229 | 0.0334 | 0.0421 | 0.275 | 0.441 | 0.452 | 0.479 | 0.232 | 0.357 | 0.37 | 0.373 |
| CC[C@@H]1C(=O)N(C)c2cnc(Nc3ccc(C(=O)N[C@H]4CC[C@H](N5CCN(CC6CC6)CC5)CC4)cc3OC)nc2N1C(C)C [BI6727 (Volasertib)] | 0.335 | 0.327 | 0.308 | 0.37 | 0.962 | 0.975 | 0.98 | 0.982 | 0.23 | 0.19 | 0.153 | 0.0282 | 0.943 | 0.962 | 0.969 | 0.971 | 0.255 | 0.307 | 0.34 | 0.465 | 0.917 | 0.946 | 0.965 | 0.977 | 0.631 | 0.702 | 0.726 | 0.726 | 0.939 | 0.964 | 0.975 | 0.981 |
| Nc1ccc(C(=O)Nc2cccc(-c3nc(N4CCOCC4)c4oc5ncccc5c4n3)c2)cn1 | 0.123 | 0.0927 | 0.0179 | -0.0139 | 0.195 | 0.203 | 0.118 | 0.206 | -0.00332 | -0.02 | -0.0954 | -0.385 | 0.0916 | 0.0201 | 0.0261 | -0.0381 | 0.00496 | 0.0368 | 0.0937 | 0.133 | 0.163 | 0.259 | 0.223 | 0.329 | 0.467 | 0.548 | 0.558 | 0.579 | 0.541 | 0.566 | 0.558 | 0.533 |
| CCCCCCCCc1ccc(CCC(N)(CO)CO)cc1 [Fingolimod (FTY720)] | 0.0955 | 0.0585 | 0.0453 | -0.1 | 0.0228 | 0.0231 | 0.00428 | -0.0571 | 0.0298 | 0.0648 | -0.0103 | -0.296 | -0.16 | -0.13 | -0.129 | -0.231 | 0.0534 | 0.0695 | 0.13 | 0.219 | -0.0305 | 0.0614 | 0.0905 | 0.203 | 0.437 | 0.577 | 0.586 | 0.614 | 0.364 | 0.447 | 0.474 | 0.484 |
| CNC(=O)c1cc(Oc2ccc(NC(=O)Nc3ccc(Cl)c(C(F)(F)F)c3)c(F)c2)ccn1 [Regorafenib (BAY 73-4506)] | 0.146 | 0.0913 | 0.0627 | -0.0165 | 0.26 | 0.284 | 0.302 | 0.217 | 0.0302 | 0.118 | 0.0999 | 0.0537 | 0.189 | 0.262 | 0.302 | 0.293 | 0.125 | 0.179 | 0.283 | 0.319 | 0.269 | 0.291 | 0.39 | 0.48 | 0.632 | 0.688 | 0.717 | 0.733 | 0.463 | 0.581 | 0.629 | 0.644 |
| Nc1[nH]nc2nnc(-c3c(-c4ccccc4)nn4ccccc34)cc12 | 0.0936 | 0.109 | 0.0192 | -0.0741 | 0.0442 | 0.0356 | -0.0414 | -0.0395 | 0.0237 | 0.104 | 0.0531 | -0.13 | -0.0641 | 0.0167 | 0.00135 | -0.0876 | 0.135 | 0.17 | 0.238 | 0.275 | 0.0922 | 0.143 | 0.19 | 0.259 | 0.592 | 0.635 | 0.657 | 0.652 | 0.357 | 0.48 | 0.493 | 0.495 |
| CC(C=CC(=O)NO)=CC(C)C(=O)c1ccc(N(C)C)cc1 (centres undefined) [Trichostatin A (TSA)] | 0.0657 | 0.0558 | 0.00424 | -0.0676 | 0.98 | 0.983 | 0.983 | 0.983 | 0.0108 | -0.0626 | -0.0672 | -0.162 | 0.651 | 0.317 | 0.223 | 0.132 | 0.0166 | 0.0461 | 0.0335 | 0.0848 | 0.981 | 0.983 | 0.984 | 0.984 | 0.467 | 0.537 | 0.547 | 0.561 | 0.854 | 0.798 | 0.783 | 0.763 |
